# In the supplement of paper PMC9794691:
# Test system: PC9
# Assay: area under confluence curve of compound monotherapy; compare to DMSO control AUC of the same experiment (AUC (confluence x time, arbitrary))
# Experimental: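 compare to DMSO control AUC of the same experiment; Monotherapy arm of the osimertinib DTP screen: EGFR-mutant NSCLC cells were treated with the test compound alone at a fixed dose (highest dose with <50% inhibition of parental cells, or 1 uM), then switched to drug-free medium at the DTP stage. IncuCyte confluence was tracked and AUC computed in Prism. AUC scale depends on experiment duration, so each row carries the same-experiment DMSO control AUC (monotherapy activity = DMSO AUC minus monotherapy AUC). The monotherapy value is shared between screen formats.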
# [1] = 300 nM, DMSO control AUC in same experiment: 31840
# [2] = 300 nM, DMSO control AUC in same experiment: 30008
# [3] = 300 nM, DMSO control AUC in same experiment: 43316
# [4] = 1000 nM, DMSO control AUC in same experiment: 72888
# [5] = 1000 nM, DMSO control AUC in same experiment: 28684
# [6] = 1000 nM, DMSO control AUC in same experiment: 43316
smiles,measurement,setting,value
NC(=O)Nc1cc(-c2cccc(F)c2)sc1C(=O)N[C@H]1CCCNC1,area under confluence curve,"5 nM, DMSO control AUC in same experiment: 29563",26800
Cc1nc(Nc2n[nH]c3c2CN(C(=O)N[C@H](CN(C)C)c2ccccc2)C3(C)C)c2sccc2n1,area under confluence curve,"100 nM, DMSO control AUC in same experiment: 20347",22800
C=CCn1c(=O)c2cnc(Nc3ccc(N4CCN(C)CC4)cc3)nc2n1-c1cccc(C(C)(C)O)n1,area under confluence curve,"100 nM, DMSO control AUC in same experiment: 22064",21300
same,area under confluence curve,"100 nM, DMSO control AUC in same experiment: 30604",30700
COC(=O)c1ccc([C@H]2c3[nH]c4ccccc4c3C[C@H](C(=O)OC)N2C(=O)CCl)cc1,area under confluence curve,"100 nM, DMSO control AUC in same experiment: 27958",27800
same,area under confluence curve,"100 nM, DMSO control AUC in same experiment: 30326",27300
same,area under confluence curve,"100 nM, DMSO control AUC in same experiment: 45737",46100
CCN1CCN(Cc2ccc(Nc3ncc(F)c(-c4cc(F)c5nc(C)n(C(C)C)c5c4)n3)nc2)CC1 [Abemaciclib],area under confluence curve,"100 nM, DMSO control AUC in same experiment: 28684",28400
same,area under confluence curve,"100 nM, DMSO control AUC in same experiment: 30578",29700
same,area under confluence curve,"100 nM, DMSO control AUC in same experiment: 88996",88400
COc1nnc2ccc(N3CCC(c4ccc(OCCN5CCN(C)C(=O)[C@H]5C)cc4)CC3)nn12,area under confluence curve,"300 nM, DMSO control AUC in same experiment: 19076",19200
same,area under confluence curve,"300 nM, DMSO control AUC in same experiment: 21594",20500
same,area under confluence curve,[1],31700
same,area under confluence curve,"300 nM, DMSO control AUC in same experiment: 44384",39700
Nc1nc(Nc2ccc3c(c2)CCC(N2CCCC2)CC3)nn1-c1cc2c(nn1)-c1ccccc1CCC2 (stereo not given),area under confluence curve,"300 nM, DMSO control AUC in same experiment: 20197",19600
same,area under confluence curve,[2],28200
CN(C)CCCOc1ccc(-c2ccc3ncc4c(c3c2)n(C2CCOCC2)c(=O)n4C)cn1,area under confluence curve,"300 nM, DMSO control AUC in same experiment: 22064",22000
same,area under confluence curve,"300 nM, DMSO control AUC in same experiment: 29563",30100
same,area under confluence curve,"300 nM, DMSO control AUC in same experiment: 30604",30300
Cc1c[nH]c2nc(Nc3ccc(N4CCN(C)CC4)c(F)c3)nc(-c3cccc(CC#N)c3)c12,area under confluence curve,"300 nM, DMSO control AUC in same experiment: 28684",21400
same,area under confluence curve,[2],29700
same,area under confluence curve,[3],33700
NC1(C(=O)N[C@@H](CCO)c2ccc(Cl)cc2)CCN(c2nc[nH]c3nccc2-3)CC1 [Capivasertib],area under confluence curve,"300 nM, DMSO control AUC in same experiment: 30578",29000
same,area under confluence curve,[1],30700
same,area under confluence curve,[3],42700
CN(C)C(=O)c1cc2cnc(Nc3ccc(N4CCNCC4)cn3)nc2n1C1CCCC1 [Ribociclib],area under confluence curve,"300 nM, DMSO control AUC in same experiment: 88996",88200
O=C(N[C@@H](C1CC1)C(F)(F)F)c1cc(-c2cnn3cc(-c4ccc(F)cc4)cnc23)cs1,area under confluence curve,"1000 nM, DMSO control AUC in same experiment: 18733",18000
Cc1cccc(-c2[nH]c(C(C)(C)C)nc2-c2ccc3nccnc3c2)n1,area under confluence curve,"1000 nM, DMSO control AUC in same experiment: 20567",20400
same,area under confluence curve,"1000 nM, DMSO control AUC in same experiment: 22064",21700
COc1ccc(CCc2nc3cc(-c4c(C)noc4C)ccc3n2C[C@H](C)N2CCOCC2)cc1Cl,area under confluence curve,"1000 nM, DMSO control AUC in same experiment: 26668",28400
same,area under confluence curve,"1000 nM, DMSO control AUC in same experiment: 48219",49000
same,area under confluence curve,[4],72800
C[C@@H](Nc1cc(F)cc(F)c1)c1cc(C(=O)N(C)C)cc2c(=O)cc(N3CCOCC3)oc12,area under confluence curve,[5],28100
same,area under confluence curve,"1000 nM, DMSO control AUC in same experiment: 30578",29100
same,area under confluence curve,"1000 nM, DMSO control AUC in same experiment: 30580",28800
same,area under confluence curve,[6],42700
CCn1nc(C2CCN(C(=O)CCO)CC2)nc1-c1cnc(N)c(-c2nnc(C(C)(C)C)o2)n1,area under confluence curve,[5],28000
same,area under confluence curve,[6],43000
CCN(c1cc(-c2ccc(CN3CCOCC3)cc2)cc(C(=O)NCc2c(C)cc(C)[nH]c2=O)c1C)C1CCOCC1 [Tazemetostat],area under confluence curve,"1000 nM, DMSO control AUC in same experiment: 30326",29400
CCn1cc(-c2cccc(C(F)(F)F)c2)c2sc(C(=N)NC3CCS(=O)(=O)CC3)cc2c1=O,area under confluence curve,[4],73000
